Out of some 68,000 compounds screened, about 2,700 (4%) showed an effect of 50% or more. What follows is part of a selection rich in strong results, with near analogues and random picks from the rest.
Tested on: Plasmodium berghei
Experiment: Screen against P. berghei liver stage (PbLuc), transformed with Luciferase, at 2uM
Type: functional, HepG2
Conditions: tested at 2 uM

Row | SMILES | INHIBITION [%]
1 | c1cnc2nc(N3CCCC3c3nnc4n3CCCCC4)ccc2n1 (configuration not stated) | 2.06
2 | O=C(c1cccc(F)c1)N1CCc2ncc(Cn3cccn3)n2CC1 | -39.07
3 | CN(Cc1ccncc1)C1COC2(CCN(Cc3ccccn3)CC2)C1 (configuration not stated) | 23.59
4 | Fc1ccc(N2CCCN(Cc3ccc(-c4cc[nH]n4)o3)CC2)cc1 | -62.99
5 | O=C(CSc1nnc(N2CCNCC2)s1)Nc1ccccc1 | 48.59
6 | COCC(=O)N1CCC2(CC1)C(=O)N(Cc1cccnc1)CCN2C | 33.3
7 | CNC(=O)N1CC[C@@H]2CN(Cc3cccc(OC)c3)S(=O)(=O)[C@@H]2CC1 | -72.58
8 | Nc1nccnc1CC1CCCN(Cc2ccnc3ccccc23)C1 (configuration not stated) | 13.02
9 | CN1CCN(Cc2nnc(C3CCN(C(CO)CO)CC3)n2C)CC1 | 59.68
10 | O=C(c1cccc2c1OCCO2)N1CCCCC1Cn1cccn1 (configuration not stated) | -46.81
11 | CN1C[C@@H](NC(=O)c2cc(F)cc(F)c2)C[C@H]1C(=O)NCc1ncc[nH]1 | -7.68
12 | O=S(=O)(CC1CC1)c1ncc(CN2CCOCC2)n1CC1CCCO1 (configuration not stated) | 3.49
13 | CNc1[nH]nc(N)c1C(=O)Nc1ccccc1 | 0.86
14 | CS(=O)(=O)c1ccccc1NCc1ccc(Cn2ccnc2)cc1 | 6.78
15 | CNC(=O)CN(C)c1cncc(OCc2ccccc2)n1 | -22.24
16 | CC(C)N(Cc1cccc(Cl)c1)Cc1nnsc1Cl | 16.72
17 | CN(C)C[C@@H]1CN(C2CCN(c3ccc(Cl)cc3)CC2)C[C@@H]1CO | 63.46
18 | O=C(C1CC1)N1Cc2[nH]nc(COCc3cccnc3)c2C1 | -14.61
19 | O=C(CCCOCc1ccccc1)N1CCCC1c1ccccn1 (configuration not stated) | 28.51
20 | Cc1cc(NCCc2nnc(N)s2)nc(-c2ccccc2)n1 | 7.02
21 | Cc1cccc(-c2nc(CN3CC(n4nc(C)cc4C)C3)no2)c1 | 51.31
22 | COc1ccc(-c2cc(C3CCOC3)c(C#N)c(N)n2)cn1 (configuration not stated) | 7.64

Row | SMILES | INHIBITION [%]
23 | CCN1CC2(CNCCN(C(=O)Nc3ccccc3)C2)CC1=O (configuration not stated) | 17.77
24 | CCS(=O)(=O)N1CCC2(CC1)CN(c1cncnc1)C(=O)CO2 | -28.81
25 | Cc1cc(C(C)(O)CNC(=O)c2ccc(Br)o2)c(C)o1 (configuration not stated) | 27.32
26 | CN1CCN(C(=O)c2cnn(-c3ccccc3Cl)c2)CC1 | -1.02
27 | O=C1CCC(C(=O)N(Cc2ccsc2)CC2CCCO2)=NN1 (configuration not stated) | 50.59
28 | CN(C)CC1CN(c2ncnc3[nH]ccc23)CCO1 (configuration not stated) | -35.72
29 | O=C(CO)N1CCOC2(CCCN(c3ncc(F)cn3)C2)C1 (configuration not stated) | 14.27
30 | CN(CCn1cccn1)S(=O)(=O)c1cccc(F)c1C#N | -2.19
31 | Cn1ccnc1CN(CCO)Cc1ccc(C(F)(F)F)cc1 | 9.42
32 | O=C(O)[C@]12CCCN(CC3CCOC3)C[C@H]1CN(c1ncccn1)C2 (some centres not stated) | 13.16
33 | CC(C)(C)n1ncc2c(=O)[nH]c(N3CCN(CC(F)F)CC3)nc21 | 66.74
34 | CCC(CC)(CCO)CNC(=O)c1ccon1 | 34.69
35 | Cn1nnnc1SC1CCN(c2ccccc2Cl)C1=O (configuration not stated) | 4.99
36 | CNc1cc2c(nn1)CCN(C(=O)c1cc(C)n(C3CC3)c1C)C2 | 26.06
37 | CC(=O)N1CC2(CCCCN2Cc2ccc(Cl)cc2)Cc2ccccc21 (configuration not stated) | -31.86
38 | COc1ccccc1[C@@H]1CN(C(=O)c2csc(C)n2)C[C@H]1C(=O)O | 10.69
39 | Cc1ccccc1N1CCN(C(=O)CC(C)C)CC1 | 56.49
40 | COCC1CCN(c2ccnc3ccsc23)C1 (configuration not stated) | 15.84
41 | CCC(NC(=O)c1cnc(N(C)C)nc1C)c1ccc(S(C)(=O)=O)cc1 (configuration not stated) | 70.81
42 | Cc1cc(C(C)NC(=O)c2ccc(O)nc2)c(C)o1 (configuration not stated) | 56.96
43 | CN1CCCN(c2ccc(F)cc2CNC(=O)c2ccsc2)CC1 | 31.05
44 | NC(=O)CSCC(=O)NCC1CCCC1 | 60.79

Row | SMILES | INHIBITION [%]
45 | Cc1cccc2nc(CSCC(=O)Nc3nnc(C(C)C)s3)cc(=O)n12 | 52.21
46 | O=C(O)[C@]12CCCN(Cc3ccsc3)C[C@H]1CN(c1ncccn1)C2 | 53.55
47 | Cc1cccc(CN2CCc3[nH]nc(C(=O)N4CCNC(=O)C4)c3C2)n1 | 25.04
48 | COc1cccc(CCC2CCCN(C(=O)c3ccccn3)C2)c1 (configuration not stated) | 26.74
49 | CCn1nccc1CNC(=O)C1CCCCC1 | -39.57
50 | COCCN1CCCC(O)(CN2CCCN(c3ncccn3)CC2)C1=O (configuration not stated) | 31.35
51 | O=C(Nc1cc(C(F)(F)F)c[nH]c1=O)C1CCCNC1 (configuration not stated) | -50.41
52 | CCc1nccn1-c1cncc(C2CCCN2Cc2cccnc2)n1 (configuration not stated) | 18.91
53 | COc1cc2cc(C(=O)NCC(=O)O)n(C)c2c(OC)c1OC | 16.47
54 | OCCN1CCN(Cc2coc(-c3ccccc3Cl)n2)CC1 | 58.53
55 | COCc1nnc(C(=O)N(C)Cc2ccc(OC)cc2)o1 | 14.55
56 | O=C(C1CCC1)N1CCCn2nc(CNc3ncccn3)cc2C1 | 52.47
57 | COc1ccc(CN(C)C(=O)CN2CC(n3cc(C)cn3)C2)cc1F | -6.33
58 | Cn1cnc2c1CCN(CC(=O)N(Cc1ccccc1F)C1CC1)C2 | 18.99
59 | N#Cc1cccc(N2CC3(CCN(C(=O)c4cccnc4)C3)CC2=O)c1 (configuration not stated) | 11.72
60 | CCc1nnc(CSc2ccccn2)o1 | -9.88
61 | CCCc1nnsc1C(=O)NCC1CCN(S(C)(=O)=O)CC1 | -4.49
62 | Cc1nc(CC(=O)N2CCCC2Cn2cccn2)cs1 (configuration not stated) | 34.53
63 | Cc1ccc2c(c1)CN(C(=O)C1CCCCC1)C(CN(C)C)CO2 (configuration not stated) | 38.1
64 | CN(C)c1cc2c(nn1)CCN(C(=O)c1cc3c(s1)CCC3)C2 | -7.96
65 | c1ccc(-n2cc(CNCC3CCCN3c3cccnn3)cn2)cc1 (configuration not stated) | -7.13
66 | Cc1nc(CN2CCOC3(CCCC3)C2)oc1C | 20.49

Row | SMILES | INHIBITION [%]
67 | O=C(c1ccc(=O)[nH]n1)N1CCCC(O)(CN2CCC(F)(F)CC2)CC1 (configuration not stated) | 23.7
68 | CC(C)c1nn(C)c(N2CCOCC2)c1CNC(C)c1ccco1 (configuration not stated) | 53.98
69 | O=C(Cn1cccn1)NCC1CCN(Cc2cc3ccccc3[nH]2)C1 (configuration not stated) | -0.59
70 | O=C1Nc2ccccc2CNC12CCN(CC1CC1)CC2 | 58.42
71 | CNC(=O)c1cc2c(nc1NCC(C)C)CCN(C)CC2 | 20.21
72 | Cc1occc1C(=O)N1CCC2(CCN(Cc3nccs3)C2)CC1 | -6.15
73 | Cc1cccc(S(=O)(=O)N2CSCC2C(=O)NCC2CC2)c1 (configuration not stated) | 3.89
74 | Cc1cc(C)nc(NCCC(=O)NCCn2ccc3ccccc32)n1 | 50.94
75 | CN(CC1Cc2ccccc2CN1C)c1nc(N)nc2c1CCNCC2 (configuration not stated) | 52.98
76 | CN(C)S(=O)(=O)N1CCC(c2ccncn2)CC1 | -5.42
77 | Cn1cc(CNC(=O)c2cc3c(s2)CCCCC3)cn1 | 36.66
78 | CCCn1c(O)nnc1SCC1OCCc2ccccc21 (configuration not stated) | -10.86
79 | Cn1cc(-c2nc(CN3CCc4c(ncn4C)C3)cs2)cn1 | 14.06
80 | CC(C)(C)Cc1nnc(NCc2cccc(C#N)c2)o1 | 31.51
81 | CN(C[C@@H]1CCC[C@@H]2CN(Cc3cccnc3)C[C@@H]21)C1CC1 | 61.09
82 | Cn1cc(CN2CC[C@H]3O[C@H](C(=O)Nc4cnccn4)CC[C@H]32)cn1 | -20.89
83 | NC(=O)Cn1c(SCc2noc(-c3ccsc3)n2)nnc1C1CC1 | -2.44
84 | Cc1ccc(C(=O)N2C[C@H]3CN(Cc4csc(C)n4)C[C@H]3C2)cn1 | 5.38
85 | CCn1c(CC2CCN(S(=O)(=O)c3cccc(C)c3)CC2)nn(C)c1=O | 38.96
86 | Cc1ccc(CN2CC[C@H]3[C@H]2CC(=O)N3c2ccsc2)o1 | 43.05
87 | Cc1nc(CNc2ncc(Br)cn2)n[nH]1 | 33.78
88 | CCc1ccc(C2CC(=O)Nc3cc(NS(C)(=O)=O)ccc32)o1 (configuration not stated) | -24.85

Row | SMILES | INHIBITION [%]
89 | CC1CCc2nc(NS(=O)(=O)c3cnn(C)c3)sc2C1 (configuration not stated) | 54.52
90 | CCc1ncc(C(=O)N2CCCN(C3CCCCC3)CC2)cn1 | -35.1
91 | CC(NC(N)=O)C(=O)N1CCCN(Cc2nccn2C(C)C)CC1 (configuration not stated) | -7.5
92 | CCn1ncc2[nH]c(-c3cc4c(cc3OC)OCO4)nc21 | 27.42
93 | Cc1nc2ccccc2nc1CN1CCCCC1Cn1cncn1 (configuration not stated) | 12.74
94 | c1ccc(CN2CCC3(CC2)CC(Nc2nccs2)CO3)nc1 (configuration not stated) | -14.97
95 | CC(C)Cc1cc(C(=O)NCc2nnc[nH]2)[nH]n1 | 16.6
96 | CC(C)CC(=O)N1CC[C@H]2N(C)CC[C@@]2(C(=O)Nc2ccccc2)CC1 | 11.87
97 | COCCOc1ccccc1NC(C)C(=O)NC(=O)NC(C)(C)C (configuration not stated) | -19.21
98 | CS(=O)(=O)N1Cc2nccn2CC(Cn2ncccc2=O)C1 (configuration not stated) | -9.42
99 | COCC1CN(Cc2ccoc2)Cc2nn(C)cc21 (configuration not stated) | 17.69
100 | Cc1ncc(C(=O)NCCNc2ccncc2)s1 | -60.22
101 | CC(C)(CNc1ccc2ccc(F)cc2n1)NS(C)(=O)=O | 5.92
102 | Cc1nc(=O)c(CC(=O)N2C[C@H]3CC[C@@H](C2)N(CC2CCC2)C3)c(C)[nH]1 | 25.47
103 | O[C@H]1CN(CCOc2ccc(F)cc2)CC[C@@]12CCCO2 | 9.05
104 | CCC(CO)N(C/C(C)=C/c1ccco1)Cc1ccsc1 (configuration not stated) | 5.85
105 | CN(CC(=O)Nc1ccncc1)CC1CCCN1c1cccnn1 (configuration not stated) | -22.08
106 | COCC(=O)N1CCCCC1c1ccnc(Nc2cnccn2)n1 (configuration not stated) | 11.55
107 | CCCNC(=O)C1CCCN(Cc2csc(C(C)(C)C)n2)C1 (configuration not stated) | 52.87

Reference: ChEMBL document CHEMBL4513216, “Probing the Open Global Health Chemical Diversity Library for Multistage-Active Starting Points for Next-Generation Antimalarials” (ACS Infect Dis, 2020)
